Source: PubChem BioAssay (NCATS)
Where “and” joins values, the source holds several entries; their conditions need not be identical. Equal entries are not always repeated. Records with an inconclusive call do not appear. A structure can be active in one record and inactive in another. Calls of active or inactive are those of the source. Calls come from the whole dose curve.
Potency is the fitted concentration of half-maximal effect.

Experiment: Confirmatory qHTS to identify inhibitors of SARS-CoV-2 cell entry (AID 1645844); note: nearly all actives have a fitted effect of over 45% in size
Conditions: SARS-CoV-2 pseudotyped particle cell entry, luciferase; series mostly up to 57.2 µM; activity, negative = inhibition: at the top concentration
In short: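 Luminescence entry read-out after 48 h: spike-pseudotyped MLV particles (Wuhan-Hu-1, 19-aa C-terminal truncation) added to compound-pretreated (1 h) HEK293-ACE2 cells; Data were normalised to bald PP and spike PP wells.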
In the case of Cc1cc(C)c(CNC(=O)c2cc(-c3ccc(N4CCN(C)CC4)nc3)cc3c2c(C)cn3C(C)C)c(=O)[nH]1, the Potency is reported as 27.1 µM (active).
For CCCC[C@@H](C=O)NC(=O)[C@H](CC(C)C)NC(=O)OCc1ccccc1, the Potency was 1.08 µM (active).
For CC[C@H](NC(=O)[C@H](CS(=O)(=O)CC1CC1)N[C@@H](c1ccc(F)cc1)C(F)(F)F)C(=O)C(=O)NC1CC1, the Potency was 1.08 µM (active).
With O=C(NCc1ccccc1)[C@H](Cc1ccccc1)NC(=O)[C@H]1O[C@@H]1C(=O)NCCc1ccc(O)cc1 the Potency was 1.36 µM (active).

Experiment: Cytotoxicity counterscreen for inhibitors of SARS-CoV-2 cell entry (AID 1645845); note: nearly all actives have a fitted effect of over 50% in size; for activity change, negative = cytotoxicity: % is set by controls: 0 for no effect and ±100 for the full control effect
Conditions: cell viability (SARS-CoV-2 entry assay cells); series mostly up to 57.1 µM; activity change, negative = cytotoxicity: at the top concentration
In short: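 ATP-content luminescence (ATPLite 1step, 15 min RT) read after 48 h compound exposure of Expi293F cells stably expressing human ACE2; normalized to cells-only wells and media-only wells.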
For CC#C[C@@H](CC(=O)O)c1ccc(OCc2cccc(-c3ccc(C(F)(F)F)cc3)c2)cc1, the “activity change, negative = cytotoxicity” value was 0.597% (inactive).
With Cc1ncc(NC(=O)c2ccc(CN3CCN(C)CC3)c(C(F)(F)F)c2)cc1Nc1nccc(-c2cccnc2)n1 the “activity change, negative = cytotoxicity” value was 4.14% (inactive).
In the case of C/C(=N\NC(=O)c1cccc(S(=O)(=O)N2CCOCC2)c1)c1cc(Cl)ccc1O, the “activity change, negative = cytotoxicity” value is reported as -15% (inactive).
For C=CC(=O)N[C@H]1CCOC[C@H]1Nc1ncc2cc(-c3c(Cl)c(OC)cc(OC)c3Cl)ccc2n1, the “outcome” value was “inactive”.
With Cc1cc(C)c(CNC(=O)c2cc(-c3ccc(N4CCN(C)CC4)nc3)cc3c2c(C)cn3C(C)C)c(=O)[nH]1 the Potency was “inactive”.
For CCCN1CCN(c2ccc(C(=O)NC3(C(=O)NCC#N)CCCCC3)cc2)CC1, the “activity change, negative = cytotoxicity” value was -1.37% (inactive).
In the case of CNC(=O)c1ccc2c(C(=Nc3cccc(CN(C)C)c3)c3ccccc3)c(O)[nH]c2c1, the “activity change, negative = cytotoxicity” value is reported as -15.4% (inactive).
In the case of CNCc1ccc(-c2cc(-c3nc(-c4ccc(S(=O)(=O)C(C)C)cc4)cnc3N)on2)cc1, the “activity change, negative = cytotoxicity” value is reported as -1.68% (inactive).
In the case of Cn1cc(-c2ccc(-c3cncc(Cl)c3N3CCC4(CCNC4=O)CC3)cc2)cn1, the “activity change, negative = cytotoxicity” value is reported as 0.736% (inactive).
With c1ccc(-c2ccc(CNc3nc(-c4ccccn4)nnc3-c3ccccc3)cc2)cc1 the Potency was 14.1 µM (active).
With CCCC[C@@H](C=O)NC(=O)[C@H](CC(C)C)NC(=O)OCc1ccccc1 the “activity change, negative = cytotoxicity” value was 4.62% (inactive).
In the case of CN1CCN(c2ccc(C(=O)Nc3n[nH]c4ccc(Cc5cc(F)cc(F)c5)cc34)c(NC3CCOCC3)c2)CC1, the Potency is reported as 31.6 µM (active).
In the case of CC[C@H](NC(=O)[C@H](CS(=O)(=O)CC1CC1)N[C@@H](c1ccc(F)cc1)C(F)(F)F)C(=O)C(=O)NC1CC1, the “outcome” value is reported as “inactive”.
With CONC(=O)Nc1ccc(-c2sc3c(c2CN(C)Cc2ccccc2)c(=O)n(-c2ccccc2)c(=O)n3Cc2c(F)cccc2F)cc1 the “outcome” value was “inactive”.
In the case of O=C(NCc1ccccc1)[C@H](Cc1ccccc1)NC(=O)[C@H]1O[C@@H]1C(=O)NCCc1ccc(O)cc1, the “outcome” value is reported as “inactive”.
In the case of CCCCNc1ncc2c(-c3ccc(CN4CCN(C)CC4)cc3)cn(C3CCC(O)CC3)c2n1 (stereo not given), the Potency is reported as “inactive and 25.1 µM (active)”.
